# The list is not random: actives were taken first. Their share in the collection is about 7.5%.
# HCV inh: blocks hepatitis C virus; 3.4% of 340,000 active; Potency, µM (highest dose often 41.8 µM), inactives show at the highest dose activity change, negative = inhibition, hits mostly inhibitors; Huh7.5.1 HCVcc-Cre infection, luciferase reporter, 44 h; also: potency is read from the fitted curve at half-maximal effect
#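 Whole-lifecycle infectious HCVcc-Cre system; cells 1,000/well, compound then virus (~0.5 moi) added 4 h after plating, 44 h culture. Luciferase read 15 sec following 15 min substrate incubation, room temp.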
# Vaccinia mCherry: inhibitors of vaccinia virus infection (mCherry reporter signal); 0.63% of 310,000 active; Potency, µM (series often up to 36.5 µM), without a hit: at the top dose activity change, negative = inhibition, actives largely listed as inhibitors; Vaccinia virus mCherry reporter infection, fluorescence; calls by dose curve; tested in A549 cells; also: potency is read from the fitted curve at half-maximal effect; nearly all actives have a fitted effect of over 35% in size
# FBPA Giardia inh: inhibitors of Giardia lamblia fructose-1,6-bisphosphate aldolase; A8B2U2; Potency, µM (highest dose often 59.6 µM), for inactives: at the top dose activity, negative = inhibition, actives largely listed as inhibitors; 0.71% of 290,000 active; purified Giardia FBPA; AID 2451; also: potency is read from the fitted curve at half-maximal effect; nearly all actives have a fitted effect of over 55% in size
# Target sequence (A8B2U2 whole entry, looked up): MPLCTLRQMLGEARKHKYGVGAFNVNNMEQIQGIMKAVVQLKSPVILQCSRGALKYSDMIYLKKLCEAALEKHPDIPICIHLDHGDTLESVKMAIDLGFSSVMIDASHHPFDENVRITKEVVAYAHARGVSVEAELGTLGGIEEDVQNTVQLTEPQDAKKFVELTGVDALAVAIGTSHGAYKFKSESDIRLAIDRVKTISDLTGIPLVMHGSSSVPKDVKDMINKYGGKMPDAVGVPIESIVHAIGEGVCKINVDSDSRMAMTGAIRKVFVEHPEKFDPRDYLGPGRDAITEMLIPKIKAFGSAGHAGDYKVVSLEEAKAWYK
#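 40 nM FBPA preincubated 10 min at RT with compound (up to 57.5 uM final), then substrate plus GAPDH/TPI/NAD/arsenate coupling and diaphorase/resazurin added. Fluorescence read after 20 min at RT, 525/598 nm.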
# FMDV inh: antivirals against foot and mouth disease virus; FMDV antiviral cell-based qHTS; AID 1159524; Potency, µM (highest dose often 57.9 µM), inactives show top-dose activity change, negative = inhibition, actives largely listed as inhibitors; 1.2% of 410,000 active; calls by dose curve; tested in HEK293T cells; also: read-out not given here; potency is read from the fitted curve at half-maximal effect; nearly all actives have a fitted effect of over 45% in size
# Vaccinia Venus: vaccinia inhibition (Venus reporter). Vaccinia virus Venus reporter expression, fluorescence. Potency, µM (titrated, usually from 36.5 µM), for inactives: at the top dose activity change, negative = inhibition, usual class: inhibitors. 0.46% of 330,000 active. AID 720580; calls by dose curve; tested in A549 cells; also: potency is read from the fitted curve at half-maximal effect; nearly all actives have a fitted effect of over 30% in size
# HCMV inh: human cytomegalovirus inhibition; HFF cells, HCMV-luciferase reporter, 72 h; active compounds read low; activity change, negative = inhibition, % at 57.5 µM; AID 1259415; 4.5% of 410,000 active; in the data active = activity change below about -60%; inconclusive = no clear call, values can overlap the other calls; inactive = above about -39%
#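 HFF cells seeded 16 h at 37C, treated with compounds, infected with luciferase-reporter HCMV at MOI 1 PFU/cell; luciferase read at 72 h post infection, normalized to buffer-only and Salinomycin controls.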
# An asterisk follows results filed as active; i = inactive; ? = inconclusive; nt = no result shown; [ ] = remark or other dose. Unless noted, calls follow the shape of the dose curve; as a rule, active = well fitted curve in the direction sought with a large enough effect; inconclusive = small, poorly fitted or top-dose-only effect, or another doubt; inactive = no such curve, though single readings can be large; an effect the other way counts as inactive or inconclusive. % is scaled to controls: 0 for no effect and ±100 for the full control effect.
SMILES,HCV inh,Vaccinia mCherry,FBPA Giardia inh,FMDV inh,Vaccinia Venus,HCMV inh
Cc1ccc(OCCN2C(=O)C(=O)c3cc(C)ccc32)cc1,?,?,-19%,-3%,3%[7.34 µM],-92*
O=C(O)Cc1sc(Nc2ccccc2Cl)nc1-c1ccccc1,nt,2%,nt,32%,-3%,-61*
O=c1c2ccccc2nc(/C=C/c2ccc([N+](=O)[O-])cc2)n1CCCO,-7%,-26%,-9%,-29%,?,?
CC(C)C(C)NC(=O)CSc1nc2scc(-c3ccco3)c2c(=O)n1-c1ccccc1 (stereo not drawn),8%,nt,-14%,0%,0%,-63*
Cc1cc(C(=O)N2CCCC(CCC(=O)N3CCN(c4ccccn4)CC3)C2)c(C)o1 (stereo not drawn),-18%,-12%,1%,-26%,-1%,-27
CCCCS(=O)(=O)C(=C1Nc2ccccc2N1)S(=O)(=O)CCCC,-11%,nt,1%,3%,-8%,32
CCS(=O)(=O)N1CCC(n2c(C(F)(F)F)nc3cccnc32)CC1,nt,-11%,nt,-14%,4%,-9
Cc1c(-c2cccc(Cl)c2)nc2ccccc2c1C(=O)OC/C(O)=C(\C#N)c1nc2ccccc2[nH]1,8.9µM*,i,-17%,-25%,-4%,-82*
Cc1ccc(Nc2nc(C(=O)N3CCC(C(=O)NCc4ccccc4)CC3)cs2)cc1,?,-15%,6%,-7%,-16%,19
CCc1nc2ccc(C(=O)Nc3ccc4c(c3)OCO4)cc2nc1CC,2µM*,0%,2%,49%,-12%,-31
COc1cccc(-c2nc(N3CC(C)CC(C)C3)c3ccccc3n2)c1O (stereo not drawn),14µM*,-17%,-6%,?,-8%,62
C(=N\NCc1ccccc1)/c1ccc2ncccc2c1,6%,nt,-3%,10%,nt,94
COc1ccccc1NC(=O)N1CCN(c2cc(-c3ccccc3)nc3ncnn23)CC1,10µM*,nt,7%,32µM*,nt,-95*
CN(Cc1ccccc1)C(=O)c1ccc(NC(=O)C2CCCN(C(=O)OC(C)(C)C)C2)cc1 (stereo not drawn),6.3µM*,-14%,nt,?,-15%,-39
COc1ccc(N2CCN(C(=O)c3cc4c(-c5cccc(OC)c5)nn(C)c4s3)CC2)cc1,6.3µM*,-28%,1%,-2%,-19%,-24
Cc1ccc(-c2csc(N3CCC[C@@H]3C(=O)NCCn3c([C@H](C)N)nc4ccccc43)n2)cc1,nt,nt,nt,nt,nt,0
COCC(=O)Nc1ncc(S(=O)(=O)c2ccc([N+](=O)[O-])cc2)s1,6%,?,12%,-21%,-30%,-39
COCCNC(=O)CCc1c(C)nc2c(c(C)nn2-c2ccc(C)cc2)c1C,-9%,-11%,-1%,?,-6%,-12
Cc1cccc(Nc2nc(-c3sc(C)nc3C)cs2)c1,2.8µM*,-17%,6%,?,?,22
CN(C)CCNC(=O)c1ccc(-n2c(-c3ccccc3)cc3c2CCCC3)cc1,nt,-18%,nt,-9%,-25%,-92*
CCCc1nc2ccc(Br)cc2c(=O)n1-c1ccc([N+](=O)[O-])c(C(F)(F)F)c1,?,?,-6%,?,?,-87*
O=[N+]([O-])c1ccc(N2CCOCC2)nc1,19%,i,9%,nt,-3%,11
CN(CCO)C(=O)c1ccc(-c2nn(C)c(=O)c3ccccc23)cc1,-7%,i,-2%,-20%,-19%,-25
Cc1ccc(-c2nc3c(c(=O)[nH]c(=O)n3CC(C)C)n2CC(C)C)cc1[N+](=O)[O-],?,i,1%,-27%,-7%,-62*
N#C/C(=N\Nc1ccc(Cl)cc1)C(=O)c1ccccc1,22µM*,-24%,-8%,?,?,-99*
SMILES,HCV inh,Vaccinia mCherry,FBPA Giardia inh,FMDV inh,Vaccinia Venus,HCMV inh
COc1ccc(C(=O)Nc2ccc(-c3ccc(C)o3)cc2)cc1S(=O)(=O)N1CCOCC1,2.5µM*,?,0%,10µM*,?,-96*
CC(=O)N1N=C(c2ccncc2)CC1c1ccccc1O (stereo not drawn),2%,3%,0%,-9%,-1%,-39
CSc1nc2ccc3nc(NC(=O)C4COc5ccccc5O4)sc3c2s1 (stereo not drawn),-26%,i,-5%,-16%,?,-78*
CCc1ccc(NC(=S)/N=C(\N)Nc2nc(C)c3cc(CC)ccc3n2)cc1,16µM*,?,4%,?,?,-28
Cc1ccc(NC(=O)CSc2nnc3ccc4ccccc4n23)cc1,nt,-4%,nt,-11%,-4%,1
CCOc1cccc2cc(-c3csc(NC(=O)CCC(=O)NCCCN4CCC(C)CC4)n3)c(=O)oc12,nt,nt,-1%,nt,nt,nt
O=c1[nH]cc(F)c(=O)[nH]1,-24%[8.37 µM],5.6µM*,-5%,1%,-28%,?
Nc1cccc(N2C(=O)c3cccc4c(N)ccc(c34)C2=O)c1,-4%,i,-5%,-13%,48%,-25
CC1(C)SC(=S)N(NC(=O)Nc2cccc3ccccc23)C1N(O)C(=O)Nc1ccccc1 (stereo not drawn),?,?,-9%,0%,?,-75*
COc1cc(OC)c(N(C)C(=O)Cn2ncc3c([nH]c4ccccc43)c2=O)cc1Cl,nt,3%,nt,-26%,-2%,19
